# A selection: hits, their analogues and other compounds. The true share with any hit is near 11%.
# Pf growth 48h – inhibits P. falciparum growth in the first generation, 48 h | 310,000 tested, 5.9% active | P. falciparum luciferase growth in erythrocytes, 48 h | Potency, µM (top dose mostly 28.7 µM), without a hit: at the top dose activity change, negative = inhibition, hits mostly inhibitors
#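 Luciferase-expressing P. falciparum in infected erythrocytes (2% hematocrit, 0.1% parasitemia final) in RPMI 1640/0.5% Albumax were exposed to compound for 48 hours at 37 C, 5% CO2; growth read as luminescence.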
# HCV inh – blocks hepatitis C virus. Huh7.5.1 HCVcc-Cre infection, luciferase reporter, 44 h. Potency, µM (series often up to 41.8 µM), without a hit: at the top dose activity change, negative = inhibition, hits mostly inhibitors. 340,000 tested, 3.4% active. AID 651820
#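 Infectious HCVcc-Cre (~0.5 moi) was added to cells just after compound, with cells seeded 4 h earlier at 1,000 per well. Luciferase activity after 44 h culture reported infection; substrate was incubated 15 min at room temperature before reading.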
# Pf growth 96h – inhibits malaria parasite growth, 96 h | P. falciparum luciferase reporter growth, 96 h | Potency, µM (top dose mostly 28.7 µM), for the others: at the highest dose activity change, negative = inhibition, most hits filed as inhibitors | 320,000 tested, 6.9% active
#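 Two-generation exposure (96 h) targets delayed-death phenotype. Reporter parasites carrying integrated firefly luciferase, in red cells at 2% hematocrit and 0.05% parasitemia final, kept at 37 C, 5% CO2; luminescence loss indicates inhibition.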
# AMA1 RON2 block – disrupts binding of P. falciparum AMA1 to RON2; AlphaScreen AMA1-biotinylated RON2 peptide binding; Potency, µM (doses to about 58.2 µM), inactives show top-dose activity change, negative = inhibition, hits mostly inhibitors; 360,000 tested, 0.2% active; AID 720542;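 further: 0% = vehicle wells and -100% = peptide control; nearly all actives have a fitted effect of over 45% in size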
#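 AMA1 (3D7) with his tag at 25 nM final met compounds first, then biotinylated RON2 peptide at 25 nM; detection used donor plus acceptor beads, 10 µg/mL apiece, read by AlphaScreen after 30 min at room temperature.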
# * hit, by the source's call; ? = inconclusive; · = no result shown; [ ] = another dose, or the depositor's remark. The call rests on the fitted dose curve; in most records, active means well fitted curve in the direction sought with a large enough effect; inconclusive means small, poorly fitted or top-dose-only effect, or another doubt; inactive means no such curve, though single readings can be large; an effect the other way counts as inactive or inconclusive. Unless noted, on the % scale 0 is the no-effect control and ±100 the full control effect; potency means the concentration at half of the fitted maximal effect.
SMILES,Pf growth 48h,HCV inh,Pf growth 96h,AMA1 RON2 block
O=P(O)(CCc1ccccn1)CN1CCOCC1,·,11.6%,5.22µM*,27.9%
CCCCC1(C)OC(=O)C(=Cc2ccc(N(C)C)cc2)C(=O)O1 (stereo not given),14.2%,10.6%,112.8%,-5.4%
COc1cc(/C=C2\COC/C(=C\c3ccc(O)c(OC)c3)C2=O)ccc1O,10.4µM*,11.2µM*,?,-28.5%
Cc1ccnn1CC(=O)N/N=C/c1ccc([N+](=O)[O-])s1,?,?,7.38µM*,-6.5%
O=C(O)C1CCN(S(=O)(=O)c2ccc3[nH]ccc3c2)CC1,·,·,·,-1.5%
C/C(=N\NC(N)=S)c1cc(-c2ccccc2)c(-c2ccccc2)s1,9.28µM*,6.31µM*,?,54.0%
Cc1cc(NCc2ccccc2)nc2ccccc12,?,?,16.9%,12.2%
CC1CCN(S(=O)(=O)c2ccc(C(=O)Nc3sccc3C(N)=O)cc2)CC1,?,?,8.28µM*,-5.0%
O=C(N/N=C/c1ccc([N+](=O)[O-])s1)C(O)c1ccccc1 (stereo not given),4.65µM*,7.08µM*,2.33µM*,4.6%
Cc1sc(NC(=O)c2ccco2)c(C(c2cccnc2)N2CCN(C)CC2)c1C (stereo not given),?,?,?,-13.1%
Cc1ccc(C)c(NC(=O)C(Sc2nnc(-c3cccs3)o2)c2ccccc2)c1 (stereo not given),29.8%,15.2%,-10.0%,45.0%
Cc1ccc(-n2nc3c(=O)n(CCCC(=O)N4CCC(C(N)=O)CC4)nc(C)c3c2C)cc1,10.4µM*,-9.5%,?,7.2%
O=C(C[n+]1cc(Br)cc2ccccc21)c1ccc(Br)cc1,-15.9%,-29.0%,?,-14.9%
CCOc1ccc(OCCOCCN2CCOCC2)cc1,·,22.8%,25.7%,24.2%
Cc1occc1C(=O)NNC(=O)Nc1ccc([N+](=O)[O-])cc1,-14.9%,16.8%,?,47.6%
O=C(Nc1ccccc1C(=O)N1CCCC1)c1ccc(Cl)cc1Cl,17.9%,-5.0%,11.7µM*,-14.6%
CCN(CC)CCCNC(=O)c1cc2c(-c3ccc(Cl)cc3)nn(C)c2s1,·,11.2µM*,?,-2.2%
Cc1ccc(-n2nc3c(c2NC(=O)c2ccc(S(=O)(=O)N4CCOCC4)cc2)CSC3)c(C)c1,5.86µM*,?,-21.7%,-0.1%
CC1CCCCN1S(=O)(=O)c1ccc(-n2cnnn2)cc1 (stereo not given),13.8%,15.2%,-1.5%,-0.7%
CCN(CC)CCNc1ncnc2c1[nH]c1ccc(OC)cc12,3.5%,·,2.2%,·
CCN(CC)C(=O)[C@H]1CC(CC(=O)NCc2cccc(C(F)(F)F)c2)C(=O)N2CCc3c([nH]c4ccc(OC)cc34)[C@]12C (stereo not given in full),·,?,·,-17.9%
O=C(Nc1cccc(Cl)c1)Nc1cc(S(=O)(=O)N2CCCCC2)ccc1Cl,?,11.2µM*,2.94µM*,-9.7%
Cn1c(Sc2ccccc2Cl)c(C=O)c2ccccc21,?,3.3%,?,8.7%
O=C1C=C(c2cccc(Cl)c2)C[C@@H](c2ccc3c(c2)OCO3)C1,?,?,?,-17.8%
O=C(Nc1ccc(-c2nc3ccccc3[nH]2)cc1)c1ccco1,-49.6%,?,-0.2%,2.5%
SMILES,Pf growth 48h,HCV inh,Pf growth 96h,AMA1 RON2 block
CC(=O)N1CCc2cc(S(=O)(=O)NCCC(=O)NCCc3ccc(C)cc3)ccc21,?,10µM*,8.7%,-15.1%
Cc1ccc(S(=O)(=O)n2nc(-c3ccco3)nc2N)cc1,0.0%,18.3%,24.2%,1.3%
C[C@]12c3[nH]c4ccc(Cl)cc4c3CCN1C(=O)[C@@H](CC(=O)NCCCn1ccnc1)C[C@@H]2C(=O)N1CCCCC1,·,?,·,-10.5%
CCOC(=O)N1CCN(Cc2ccc(O)c3ncccc23)CC1,?,4.47µM*,-18.6%,-82.1%
C[C@@H](C(=O)Nc1cccnc1)n1c(=O)[nH]c2ccccc2c1=O,11.7µM*,5.9%,?,-2.5%
Cc1ccc(CNC(=O)c2nnn(CC(=O)Nc3cc(C)cc(C)c3)c2N)cc1,36.3%,14.4%,2.08µM*,-19.1%
COc1ccc(NC(=O)CN2C(=O)COc3ccccc32)cc1OC,?,13.2%,93.1%,2.9%
COc1cccc(-c2cnc3c(NC(C)=O)cc(-c4ccsc4)cn23)c1,·,·,·,-7.7%
O=C(CN1C(=O)NC(c2ccccc2)(c2ccccc2)C1=O)NCc1ccccc1,-13.7%,-19.0%,?,20.5%
COc1ccc(OC)c(NC(=O)C2(C)CCN2C(=O)C2(c3ccccc3)CCCC2)c1 (stereo not given),·,·,·,-22.9%
COC(=O)c1ccc(C2C(C(=O)c3cc4ccccc4o3)=C(O)C(=O)N2c2cc(C)on2)cc1 (stereo not given),9.28µM*,19.9%,7.38µM*,-12.5%
N=c1c2c(ncn1CCN1CCOCC1)Oc1ccc3ccccc3c1C2c1ccccc1 (stereo not given),·,5.9%,4.65µM*,-8.5%
COc1cccc(C2c3[nH]c4ccccc4c3CCN2C(=O)c2ccccc2F)c1OC (stereo not given),9.28µM*,-12.4%,?,?
Cc1ccc(NC(C)C(=O)N/N=C/c2ccc([N+](=O)[O-])s2)cc1 (stereo not given),?,?,14.7µM*,-17.4%
Cc1onc(-c2ccccc2Cl)c1-c1nc(-c2ccncc2)no1,·,?,11.7µM*,0.0%
Cc1ccc(-n2c(SCC(=O)Nc3cccc(S(=O)(=O)NC4=NCCCCC4)c3)nc3ccccc3c2=O)cc1C,?,23.3%,?,-6.3%
CC(C)N1CC2(CC(c3ccc(Cl)cc3Cl)=NO2)CN1C(=O)c1ccc(C(C)(C)C)cc1 (stereo not given),·,·,·,2.9%
COc1ccc(NC(=O)Cn2nnc(C(=O)NCc3ccc(C)cc3)c2N)cc1OC,0.9%,6.5%,49.4%,-12.5%
Cc1oc2c(C)c3oc(=O)c(CCC(=O)N4C[C@H]5C[C@@H](C4)c4cccc(=O)n4C5)c(C)c3cc2c1C,?,-56.2%,11.7µM*,0.0%
O=C1[C@H]2[C@@H](c3ccc(F)cc3)N3C(=O)N(c4ccccc4)C(=O)[C@@]3(Cc3ccc(Cl)cc3)[C@H]2C(=O)N1C1CCCCC1,?,-7.9%,?,7.1%
O=C(NCc1ccccc1)c1c[nH]c2ccc(S(=O)(=O)Nc3ccc4c(c3)OCCO4)cc2c1=O,?,-19.6%,14.7µM*,-9.9%
Cc1ccc(S(=O)(=O)N2C[C@H]3C(=O)C[C@@H](c4cccc(Cl)c4)N(S(=O)(=O)c4ccc(C)cc4)[C@H]3C[C@H]2c2ccc(Cl)cc2)cc1,·,·,·,6.3%
CCOc1ccc(-c2nonc2NC(=O)c2ccco2)cc1OCC,0.37µM*,-20.8%,?,-10.9%
CC(C)[C@H](NC(=O)c1c(F)cccc1F)C(=O)OCC(=O)NNC(=O)c1ccccc1,·,·,·,58.9%
O=C1N=C2SCCN2/C1=C\c1ccccc1Cl,3.4%,-10.2%,44.2%,-1.9%
O=C(NCCC1=CCCCC1)c1cc(S(=O)(=O)N2CCOCC2)c(Cl)cc1Cl,?,-2.1%,16.7%,10.5%
Cn1c(CN2CCCC2)nc2cc(NC(=O)COc3ccc([N+](=O)[O-])cc3)ccc21,13.1µM*,-24.2%,?,2.9%
Cn1c(O)c(C(=NCCc2c[nH]c3ccccc23)c2ccccc2)c(=O)n(C)c1=O,9.28µM*,1.7%,?,-7.5%
